# ST2 inh: inhibitors of human ST2 (IL1RL1) binding to IL-33, primary screen, biochemical, AlphaLISA; Interleukin-1 receptor-like 1 (Homo sapiens), Q01638; AlphaLISA ST2-Fc/biotin-IL-33 interaction, 1 h; inhibition, % for hits at 17 µM; 78,000 compounds, 2.3% hits; AID 1259354, 2018; in the data active = inhibition above about 30%
# Target sequence (Q01638 whole entry, looked up): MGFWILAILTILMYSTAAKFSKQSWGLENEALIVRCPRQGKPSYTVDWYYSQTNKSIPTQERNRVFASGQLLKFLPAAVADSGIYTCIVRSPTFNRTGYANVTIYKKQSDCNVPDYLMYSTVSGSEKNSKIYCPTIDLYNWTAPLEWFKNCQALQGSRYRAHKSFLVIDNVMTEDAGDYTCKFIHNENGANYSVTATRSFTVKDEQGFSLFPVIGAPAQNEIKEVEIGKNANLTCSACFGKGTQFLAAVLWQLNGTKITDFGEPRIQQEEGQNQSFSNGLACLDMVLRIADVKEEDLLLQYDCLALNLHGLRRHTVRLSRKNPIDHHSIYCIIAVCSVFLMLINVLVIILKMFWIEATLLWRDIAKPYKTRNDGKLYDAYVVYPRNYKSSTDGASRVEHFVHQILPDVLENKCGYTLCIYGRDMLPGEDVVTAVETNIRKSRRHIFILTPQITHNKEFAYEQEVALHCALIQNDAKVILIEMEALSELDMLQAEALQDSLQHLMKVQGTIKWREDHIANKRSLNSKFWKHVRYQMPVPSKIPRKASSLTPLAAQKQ
# The depositor's hits bear a star; i = inactive. Shown is part of a subset that was picked to be rich in hits.
SMILES,ST2 inh
Clc1cccc(N2CCN(Cc3ccccc3Cl)CC2)c1,i
CC(=O)c1ccc(N2CCN(Cc3cccc(Br)c3)CC2)cc1,i
O=[N+]([O-])c1ccc(C(Cl)Cl)o1,64.0%*
CC(C)c1noc(CN2CCC3(CC2)C(=O)N(C)c2ccccc23)n1,i
O=C1C2CCCN2C(c2ccco2)N1c1ccccn1 (stereo not given),i
COc1ccccc1NC(=O)N1C[C@@H]2C[C@H](C1)c1ccc(-c3ccc(Cl)cc3)c(=O)n1C2,i
CCN1CCN(Cc2cc(Br)ccc2OC)CC1,i
COc1ccc(CN2CCN(Cc3ccccc3)CC2)c(C)c1C,34.0%*
Cn1nc(-c2ccco2)cc1[C@H]1CN2CC[C@H]1C[C@@H]2CNC(=O)CCCC(=O)O,i
CCOC(=O)C1C2NC(=O)N(c3cccc(C)c3)C1(C)Oc1c(OCC)cccc12 (stereo not given),i
COc1ccc2c(c1)c(CCN)c(C)n2Cc1ccccc1,38.0%*
CCOc1ccccc1CN1CCN(CC)CC1,i
COc1ccc(-c2ccc(=O)n3c2[C@@H]2C[C@@H](CN(C(=O)Nc4ccc(C)cc4)C2)C3)cc1,i
Cc1ccc(N2CCN(Cc3c(F)cccc3Cl)CC2)cc1,36.0%*
COc1ccc(C(=O)N2C[C@@H]3C[C@H](C2)c2ccc(NC(=O)C4CC4)c(=O)n2C3)cc1,i
O=[N+]([O-])c1ccc(O)cc1CN1CCN(Cc2ccccc2)CC1,i
CCOc1ccc(CN2CCN(c3ccccc3C)CC2)cc1,i
O=C(c1ccc(=O)[nH]c1)N1[C@H]2CCNC[C@@H]1CC2,i
COc1cccc(CN2CCN(c3ccc(F)cc3)CC2)c1,i
O=C(c1ccco1)N1C[C@@H]2C[C@H](C1)c1ccc(-c3cccc(C(F)(F)F)c3)c(=O)n1C2,i
Clc1ccc(CN2CCN(c3ccccc3)CC2)cc1Cl,i
COc1ccccc1[C@@H]1CN(C(=O)c2occc2C)[C@@H]2C3CCN(CC3)[C@@H]21,i
CCCS(=O)(=O)NC[C@H]1C[C@@H]2CCN1C[C@@H]2c1cc(-c2ccccc2OC)nn1C,i
C#Cc1ccc(CN(C)C(C)Cc2cc(C)ccn2)cc1 (stereo not given),i
COc1ccccc1CNC(=O)[C@H]1CN2CCC1C[C@@H]2Cn1cc(-c2ccc(-c3ccccc3)cc2)nn1 (stereo not given in full),i
SMILES,ST2 inh
CC(=O)N1C[C@@H]2C[C@H](C1)c1ccc(N)c(=O)n1C2,i
COc1ccccc1N1CCN(C[C@H]2CN3CC[C@H]2C[C@@H]3CNC(=O)Nc2cccc(F)c2)CC1,i
C1COCC2(CN1)CN(C1CCOCC1)CCO2 (stereo not given),i
COc1cccc(CN(C)C(C)Cc2ccccn2)c1O (stereo not given),i
O=[N+]([O-])c1cc(F)c(N2CCCCC2)cc1Br,42.0%*
CCOC(=O)C1C2NC(=O)N(c3cc(C)cc(C)c3)C1(C)Oc1c(OC)cccc12 (stereo not given),i
CCC1(C)CC(CCNCc2ccccc2)(c2ccc(OC)cc2)CCO1 (stereo not given),i
O=[N+]([O-])c1ccc(N2CCN(Cc3cccc(Br)c3)CC2)cc1,32.0%*
Cc1cc(Br)c2[nH]cc(CCN)c2c1,i
CC[C@H]1CN2CC[C@H]1C[C@@H]2CNC(=O)CCCC(=O)O,i
O=C(O)c1c2c(nc3ccccc13)CCNC2,i
CCCNC(=O)N1CCC2(CCNCC2)C1,i
CCN(C)c1ccnc(N2CCC3(CC2)CN(C)CCN3C)n1,i
Fc1ccc(CN2CCN(c3cccc(Cl)c3)CC2)c(F)c1,i
CCOC(=O)Cc1csc(NC(=O)c2cccn(Cc3ccc(C(F)(F)F)cc3)c2=O)n1,i
CC1CCN(c2cc(Br)c([N+](=O)[O-])cc2F)CC1,45.0%*
c1ccc(C23CC4CN(CCN(C4)C2)C3)cc1,i
COc1ccc(CN2CCN(c3ccccc3)CC2)cc1O,i
COc1ccccc1C1N(c2ccccn2)C(=O)C2CCCN21 (stereo not given),i
Cc1ccccc1N1CCN(Cc2ccc(N(C)C)cc2)CC1,45.0%*
CCN(CCNc1ccc([N+](=O)[O-])c2cccnc12)S(=O)(=O)c1ccccc1,i
COc1ccc(N2CCN(Cc3cccc(Cl)c3Cl)CC2)cc1,32.0%*
C#C[C@H]1CN2CC[C@H]1C[C@@H]2CNC(=S)NC1CCCCC1,i
COc1ccc(N2CCN(Cc3ccc(Cl)c(Cl)c3)CC2)cc1,35.0%*
O=[N+]([O-])c1ccc(N2CCN(Cc3ccc(Br)cc3)CC2)cc1,i
SMILES,ST2 inh
O=C(Nc1ccc2n(c1=O)C[C@H]1C[C@@H]2CN(C(=O)Cc2cccs2)C1)C1CCCCC1,i
N#Cc1c(Cl)c(Cl)nc(N2CCCNCC2)c1Cl,43.0%*
COCC(=O)NC[C@H]1C[C@@H]2CCN1C[C@@H]2CN1CCN(c2ccccc2)CC1,i
COc1ccc(N2CCN(Cc3cccc(Br)c3)CC2)cc1,44.0%*
CC(C)c1ccc(CN2CCN(c3ccccc3)CC2)cc1,i
COC(=O)c1ccc(CNC(=O)CN2C[C@@H]3C[C@H](C2)c2cccc(=O)n2C3)o1,i
Cn1nc(-c2cccs2)cc1[C@H]1CN2CC[C@H]1C[C@@H]2CNC(=S)Nc1ccccc1,i
CN1CCN(Cc2ccc(Cl)c(Cl)c2)CC1,i
C=C[C@H]1CN2CC[C@H]1C[C@@H]2CNC(=S)NCC,i
Cc1cccc(CN2CCN(c3ccc([N+](=O)[O-])cc3)CC2)c1,42.0%*
COc1ccccc1-c1ccc(N2C[C@@H]3C[C@H](C2)c2cccc(=O)n2C3)nn1,i
Cc1ccccc1N1CCN(Cc2ccc(O)cc2)CC1,i
O=C(O)COCC(=O)N1C[C@@H]2C[C@H](C1)c1ccc(NC(=O)Cc3ccccc3)c(=O)n1C2,i
Cc1cccc(CN2CCN(c3ccccc3Cl)CC2)c1,i
Cn1ccnc1CN1C(=O)CO[C@H]2CN(Cc3ccncc3)C[C@H]21,i
O=S(=O)(NC[C@H]1C[C@@H]2CCN1C[C@@H]2CN1CCN(c2ncccn2)CC1)c1cccs1,i
COc1ccc(N2CCN(Cc3cccc([N+](=O)[O-])c3)CC2)cc1,i
CCN1CCN(Cc2cccc(C)c2)CC1,i
O=C(Nc1ccc2n(c1=O)C[C@H]1C[C@@H]2CN(C(=O)Nc2ccc(F)cc2)C1)c1ccco1,i
COc1ccc(N2CCN(Cc3cc(Br)ccc3OC)CC2)cc1,41.0%*

# Screens as filed in PubChem BioAssay.
